Results as given in PubChem BioAssay (NCI).
About 79,000 compounds went through this panel and 15% of them were active in at least one assay; those are over-represented in the sample as a whole. The source made the active and inactive calls. Cut-off read from the data, not from the text of the source: active = growth inhibition above about 70%; inactive = the rest.

Assays:
[1] = NCI Yeast Anticancer Drug Screen. Data for the rad50 strain (AID 155);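 note: 0% = growth of vehicle-only cultures of the same strain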; settings: S. cerevisiae rad50 strain growth inhibition; at 50.0 µM; active compounds read high
How it was run: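 Compounds were tested on a yeast strain with an engineered DNA damage repair alteration; the reported value is growth inhibition normalised to vehicle treatment.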

[2] = NCI Yeast Anticancer Drug Screen. Data for the mec2-1 strain (AID 157); settings: S. cerevisiae mec2-1 strain, at 50.0 µM, active compounds read high
How it was run: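 Cells of the genetically defined mec2-1 yeast strain are incubated with test compound. Inhibition of growth is calculated against vehicle-treated controls.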

[3] = NCI Yeast Anticancer Drug Screen. Data for the sgs1 mgt1 strain (AID 161);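 note: 0% = growth of cultures given vehicle only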; settings: S. cerevisiae sgs1 mgt1 strain, at 50.0 µM, active compounds read high
How it was run: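 Genetically altered yeast, compound exposure, growth inhibition relative to vehicle.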

[4] = NCI Yeast Anticancer Drug Screen. Data for the cln2 rad14 strain (AID 165);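 note: 0% = growth equal to vehicle treated cultures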; settings: S. cerevisiae cln2 rad14 strain, at 50.0 µM, active compounds read high
How it was run: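 The screen exposed genetically defined yeast (cln2 rad14) to test compounds and scored growth inhibition relative to vehicle-treated controls.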

[5] = NCI Yeast Anticancer Drug Screen. Data for the bub3 strain (AID 167); settings: S. cerevisiae bub3 mutant strain, at 50.0 µM, active compounds read high
How it was run: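 Growth of a checkpoint-deficient yeast mutant is measured after compound exposure. Values represent inhibition relative to vehicle.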

[6] = NCI Yeast Anticancer Drug Screen. Data for the mlh1 rad18 strain (AID 175); settings: S. cerevisiae mlh1 rad18 strain growth inhibition; at 50.0 µM; active compounds read high
How it was run: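 Compound-treated yeast growth, normalised to vehicle controls. Strain bears defined DNA repair mutations.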

Measured: growth inhibition

COc1ccc(-c2c(-c3ccccc3)c(-c3ccccc3)nn2-c2ccccc2)cc1
inactive: [1] 45.2% | [2] 4.85% | [3] 34.8% | [4] 22.4% | [5] 2.5% | [6] 20.9%

[O-][N+](=Nc1ccccc1)c1ccccc1
inactive: [1] 1.2% | [2] 1.35% | [3] 35.9% | [4] -0.9% | [5] 3.75% | [6] 24%

O=C(OCC1OC(n2nc(SCc3ccccc3)c(=S)[nH]c2=O)C(OC(=O)c2ccccc2)C1OC(=O)c1ccccc1)c1ccccc1 (stereo not given)
inactive: [1] 1.05% | [2] 0.35% | [3] 14.2% | [4] -46.9% | [5] -5.7% | [6] 31.8%

CC(C)c1ccccc1OC(=O)c1cccc(Br)c1
inactive: [1] -19% | [2] -1.95% | [3] 0.35% | [4] -23.1% | [5] 13.9% | [6] 1.5%

CC(=O)NC1C(O)OC(COCc2ccccc2)C(OCc2ccccc2)C1OCc1ccccc1 (stereo not given)
inactive: [1] 6.9% | [2] -1.8% | [3] -10.4% | [4] 7.25% | [5] -5.35% | [6] -15.1%

Cc1[nH]nc(C(=O)O)c1N
inactive: [1] -18.2% | [2] -20.6% | [3] -14.6% | [4] -16.1% | [5] -13.4% | [6] -7.2%

O=C(/C=C\c1ccccc1)OCC(=O)c1ccc(-c2ccccc2)cc1
inactive: [1] -20.1% | [2] -2.3% | [3] 1.9% | [4] -34.3% | [5] 1.1% | [6] 4.4%

CCCCOC(=O)/C(=C\c1cccc(OC)c1)NC(=O)c1ccccc1
inactive: [1] 15.8% | [2] 14.9% | [3] 28.5% | [4] 11.2% | [5] 58.2% | [6] 34.6%

COc1ccc(N=NC(=S)NNc2ccc(OC)cc2Oc2ccccc2)c(Oc2ccccc2)c1
inactive: [1] 12.5% | [2] -0.4% | [3] 29.4% | [4] 11.8% | [5] -4.6% | [6] 3.35%

O=C1CCCC/C1=C1/SC(=Nc2ccccc2)C(=Nc2ccccc2)N1c1ccccc1
inactive: [1] 21.2% | [2] 16.1% | [3] 16.2% | [4] 31% | [5] 19.1% | [6] 8.6%

CCOC(=O)C1CCC/C1=N/Nc1ccc([N+](=O)[O-])cc1[N+](=O)[O-] (stereo not given)
inactive: [1] -1% | [2] 10.6% | [3] 3.25% | [4] -21.9% | [5] -5.3% | [6] -4.75%

O=C1C=CC2C=CC1C=C2
inactive: [1] -1.55% | [2] 14.8% | [3] 23.2% | [4] 1.15% | [5] -7.7% | [6] 11.7%

Cc1cc(C(F)(F)F)nc2nc3ccccc3n12
inactive: [1] 6.55% | [2] -18.9% | [3] -0.15% | [4] -3.7% | [5] -29.7% | [6] 6.2%

OC1c2c(ccc3ccccc23)CCC1N1CCCCC1 (stereo not given)
inactive: [1] 12.6% | [2] -4.45% | [3] 0.9% | [4] -34.5% | [5] -13.4% | [6] -5%

Nc1ccccc1C(=O)CC1OC(=O)c2ccccc21 (stereo not given)
inactive: [1] 19.6% | [2] 12.1% | [3] 7.35% | [4] 4% | [5] 7.8% | [6] -13.7%

CC(C)(C)n1nc(C2CC2)c(Br)c1NC(=O)c1ccc(Cl)cc1
inactive: [1] -4.45% | [2] -0.95% | [3] 22.9% | [4] 0.45% | [5] 11.1% | [6] 1.7%

Nc1ccccc1NC(=O)c1nc2ccccc2[nH]1
inactive: [1] 1.55% | [2] 15.2% | [3] 19.6% | [4] 6% | [5] 7.8% | [6] 4.5%

Cc1n(C)c(=O)c2ccccc2[n+]1C
inactive: [1] 5.35% | [2] 5.75% | [3] -7% | [4] -3.3% | [5] 1.95% | [6] 6.4%

Cc1c(N)cc2c(c1N)C(C)(C)CC2(C)C
inactive: [1] 1.35% | [2] -2.2% | [3] -0.4% | [4] -6.35% | [5] 11.1% | [6] -4.6%

Cc1ccc2c(c1)C(c1ccccc1)(c1ccccc1)OC2
inactive: [1] 8.65% | [2] 41.4% | [3] 9.45% | [4] -10.8% | [5] 10.4% | [6] 13.6%

CC#CC(O)(C(=O)OC1CCC2CCC1N2C)C1CCCC1 (stereo not given)
inactive: [1] -25.5% | [2] -8.9% | [3] -23.3% | [4] 6.2% | [5] -3.4% | [6] -4.65%

Cc1ccc([N+](=O)[O-])c2c(NCCC[N+](C)(C)[O-])ccnc12
inactive: [1] 35.9% | [2] -18.1% | [3] 20.6% | [4] 14.2% | [5] -24.7% | [6] 4.4%

CCCC(=O)Oc1c(Cl)cc(Cl)cc1-c1ccccc1
inactive: [1] 12.8% | [2] 12.9% | [3] 37.9% | [4] 8.1% | [5] 28.6% | [6] 1.45%

CN(C)CC1OCCc2ccccc21 (stereo not given)
inactive: [1] 10.1% | [2] 2.9% | [3] 3.75% | [4] 0.6% | [5] 6.05% | [6] 10%

Cc1ccc(S(=O)(=O)OCC2C(c3ccccc3)CCC(c3ccccc3)C2COS(=O)(=O)c2ccc(C)cc2)cc1 (stereo not given)
inactive: [1] -5.6% | [2] -5.4% | [3] -16.1% | [4] -28.6% | [5] 4.25% | [6] 4.45%

COC1c2ccccc2C=CN1c1ccc([N+](=O)[O-])cc1[N+](=O)[O-] (stereo not given)
active: [2] 70.4% | [6] 71.2%
inactive: [1] 61.8% | [3] 69.2% | [4] 27.4% | [5] 59.1%

CS(=O)(=O)OCC1OC(n2ccc(NC(=O)c3ccccc3)nc2=O)CC1OS(C)(=O)=O (stereo not given)
inactive: [1] 0.5% | [2] -16.9% | [3] -5.8% | [4] -11.7% | [5] -14.8% | [6] -4%

Clc1ccc(-c2cc3ccccc3[nH]2)cc1
inactive: [1] 23.9% | [2] -3.3% | [3] -1.25% | [4] -32.4% | [5] 2.4% | [6] -5.05%

CN(C=O)C(C(=O)Nc1cccc2c(OC(=O)C(N(C)C=O)(N(C)C=O)N(C)C=O)c(N=Nc3ccc(S(=O)(=O)Nc4nccs4)cc3)cc(N=Nc3ccc(S(=O)(=O)Nc4nccs4)cc3)c12)(N(C)C=O)N(C)C=O (tested in a mixture with another compound)
inactive: [1] 60.1% | [2] 6.25% | [3] -6.25% | [4] -6.5% | [5] 16.9% | [6] 35.6%

CC(Cc1ccco1)(C(=O)O)C(=O)O
inactive: [1] 11.8% | [2] 16.3% | [3] -14.8% | [4] -1.3% | [5] -11.8% | [6] -11.6%

O=C1C(Cl)=C(Cl)C(=O)N1c1ccccc1Cl
inactive: [1] 42.5% | [2] 23.6% | [3] 36.5% | [4] 43.9% | [5] 34.7% | [6] 55.5%

O=C(C[n+]1ccccc1CCCO)c1ccc(F)cc1
inactive: [1] 3.55% | [2] -19.7% | [3] 4.6% | [4] 28.3% | [5] 3% | [6] 8.45%

CCCCCCCCN(CCCCCCCC)CC(O)c1ccc2c(c1)Sc1ccccc1O2 (stereo not given)
active: [1] 96.7% | [2] 98.2% | [3] 97.5% | [4] 97.1% | [5] 97.1% | [6] 98%

CCN(CC)c1cc(-c2ccccc2)oc(=O)c1Cl
inactive: [1] 25.8% | [2] -10.3% | [3] 13.6% | [4] 9.4% | [5] 16.5% | [6] 20.6%

C#Cc1nc(N)c2ncn(C3OC(COS(N)(=O)=O)C(O)C3O)c2n1 (stereo not given)
inactive: [1] 17.1% | [2] 32.5% | [3] 7.9% | [4] 28.4% | [5] 10.3% | [6] 10.6%

COc1ccc(C)c(C2=CCCCC2)c1
inactive: [1] 4.65% | [2] 3.45% | [3] -9.15% | [4] -6.55% | [5] -2.35% | [6] -15.8%

Cc1ccc2c(Nc3ccc(NS(C)(=O)=O)cc3C)c3ccccc3nc2c1
inactive: [1] 42.4% | [2] -27.4% | [3] 6.2% | [4] 4.2% | [5] 4.25% | [6] -23.5%

Cc1cc(N(CCC#N)CCC#N)ccc1/C=C1\N=C(c2cc([N+](=O)[O-])ccc2Cl)N(c2cccc(Cl)c2)C1=O
inactive: [1] -19.4% | [2] -20.2% | [3] -23.9% | [4] -7.6% | [5] -6.05% | [6] -29.2%

O=C1C=C[C@@H](COC2OC(CO)C(O)C(O)C2O)O1 (stereo not given in full)
inactive: [1] 6.35% | [2] -28.8% | [3] 5.25% | [4] 15.8% | [5] 24.9% | [6] 27.8%

CC(=O)SCCCCl
inactive: [1] -9.25% | [2] 2.1% | [3] 11.2% | [4] -1.25% | [5] 8.25% | [6] -11.3%
